The source made the active and inactive calls. Rule for the calls: active = hit-call score of the fitted dose curve at least 0.9, where 1 is the maximum; inactive = score below 0.9.

Conditions in all cases: mRNA level, 48 h; actives raise or lower the signal
Read-out in assay [1]: ABC Transporter (ABCC2), ABCC2 (gene 1244)
Briefly: LTEA_HepaRG_ABCC2: Life Technologies and Expression Analysis (LTEA) Assay for ABC Transporter (ABCC2) using HepaRG (AID 2283464). Summed up:
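After plating and 48 h culture, HepaRG medium is replaced with serum-free induction medium and chemicals are added (8 concentrations, max 100 uM, 0.5% DMSO) for 48 h. Total RNA then undergoes qRT-PCR for ABCC2 with housekeeping normalization.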

Read-out in assay [2]: Broad substrate specificity ATP-binding cassette transporter ABCG2 (Homo sapiens) (UniProt Q9UNQ0)
The assay is described as follows: LTEA_HepaRG_ABCG2: Life Technologies and Expression Analysis (LTEA) Assay for ABC Transporter (ABCG2) using HepaRG (AID 2283465). In a few lines:
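ABCG2 transcript was quantified by TaqMan qRT-PCR against three housekeeping genes in HepaRG cells. Cells were treated in duplicate for 48 h across an 8-point half-log series up to 100 uM, with 0.5% DMSO vehicle. Gain or loss versus DMSO was fit.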

Read-out in assay [3]: ATP-citrate lyase (ACLY), ACLY (gene 47)
Briefly: LTEA_HepaRG_ACLY: Life Technologies and Expression Analysis (LTEA) Assay for ATP-citrate lyase (ACLY) using HepaRG (AID 2283466). Summed up:
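ACLY mRNA quantified by qRT-PCR on Fluidigm arrays against three housekeeping genes, after 48 h chemical treatment of HepaRG cells (top concentration 100 uM, half-log steps, 0.5% DMSO vehicle). Up- or down-regulation fitted relative to DMSO.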

Read-out in assay [4]: Peroxisomal acyl-coenzyme A oxidase 1 (ACOX1) gene, ACOX1 (gene 51)
Briefly: LTEA_HepaRG_ACOX1: Life Technologies and Expression Analysis (LTEA) Assay for Peroxisomal acyl-coenzyme A oxidase 1 (ACOX1) gene using HepaRG (AID 2283467). In a few lines:
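ACOX1 transcript levels were quantified by TaqMan qRT-PCR against three housekeeping genes after 48 h chemical exposure of differentiated human HepaRG cells. Exposure used eight half-log steps topping at 100 uM, 0.5% DMSO vehicle, in duplicate. Bidirectional curve fits were made relative to DMSO.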

Read-out in assay [5]: Alkaline Phosphatase, Placental (ALPP) gene, ALPP (gene 250)
The assay is described as follows: LTEA_HepaRG_ALPP: Life Technologies and Expression Analysis (LTEA) Assay for Alkaline Phosphatase, Placental (ALPP) gene using HepaRG (AID 2283468). In a few lines: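 Using human liver HepaRG cells, chemicals are tested in duplicate over 48 h at half-log concentrations topping at 100 uM; phenobarbital 1 mM serves as induction control. ALPP mRNA change by qRT-PCR, bidirectional fit against vehicle.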

Read-out in assay [6]: Bcl-2 (BAX) gene, BAX (gene 581)
The assay is described as follows: LTEA_HepaRG_BAX: Life Technologies and Expression Analysis (LTEA) Assay for Bcl-2 (BAX) gene using HepaRG (AID 2283470). In a few lines: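 qRT-PCR read-out of BAX mRNA, normalized to three housekeeping genes, after 48 h chemical exposure of human HepaRG cells in serum-free induction medium; eight-point half-log series, top 100 uM, 0.5% DMSO vehicle; bidirectional fit versus DMSO.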

Read-out in assay [7]: adenosine kinase (ADK) gene, ADK (gene 132)
The assay is described as follows: LTEA_HepaRG_ADK: Life Technologies and Expression Analysis (LTEA) Assay for adenosine kinase (ADK) gene using HepaRG (AID 2283471). Summed up: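 Following 48 h exposure of HepaRG cells in 0.5% DMSO (top concentration 100 uM, duplicate wells), ADK mRNA induction or suppression was measured by qRT-PCR, normalised to ACTB/GAPDH/POLR2A, and fitted bidirectionally relative to vehicle.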

Read-out in assay [8]: Alpha-fetoprotein (AFP) gene, AFP (gene 174)
The assay is described as follows: LTEA_HepaRG_AFP: Life Technologies and Expression Analysis (LTEA) Assay for Alpha-fetoprotein (AFP) gene using HepaRG (AID 2283472). In a few lines: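 qRT-PCR (Fluidigm TaqMan) readout of AFP transcript, normalized to three housekeeping genes, fitted bidirectionally against 0.5% DMSO baseline. HepaRG cells received chemicals for 48 h in serum-free induction medium, top concentration 100 uM, half-log steps.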

Read-out in a further assay: BCL2L11 (gene 10018)
Briefly: LTEA_HepaRG_BCL2L11: Life Technologies and Expression Analysis (LTEA) Assay for Bcl-2 (BCL2L11) gene using HepaRG (AID 2283473). In a few lines:
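Human hepatic HepaRG cultures are treated 48 h with test chemicals (maximum 100 uM, 0.5% DMSO vehicle). Expression of BCL2L11 is measured by qRT-PCR against ACTB, GAPDH and POLR2A, with activity in either direction scored relative to vehicle.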

Read-out in assay [9]: Apolipoprotein A-V (APOA5) gene, APOA5 (gene 116519)
Briefly: LTEA_HepaRG_APOA5: Life Technologies and Expression Analysis (LTEA) Assay for Apolipoprotein A-V (APOA5) gene using HepaRG (AID 2283474). Summed up:
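Concentration-response of APOA5 expression in HepaRG: eight half-log doses to 100 uM, 48 h, qRT-PCR normalized to ACTB/GAPDH/POLR2A, bidirectional fitting with 0.5% DMSO as baseline.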

Read-out in assay [10]: Apoptosis regulator Bcl-2 (Homo sapiens) (UniProt P10415)
The assay is described as follows: LTEA_HepaRG_BCL2: Life Technologies and Expression Analysis (LTEA) Assay for Bcl-2 gene using HepaRG (AID 2283475). Summed up:
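qRT-PCR read-out (Fluidigm TaqMan) of BCL2 transcript, normalised to three housekeeping genes, after 48 h chemical exposure of HepaRG cells; 8-point half-log series, top 100 uM, 0.5% DMSO vehicle. Gain or loss of signal fitted relative to DMSO baseline.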

Read-out in assay [11]: Bcl-2 (BID) gene, BID (gene 637)
Briefly: LTEA_HepaRG_BID: Life Technologies and Expression Analysis (LTEA) Assay for Bcl-2 (BID) gene using HepaRG (AID 2283476). Summed up:
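HepaRG, 48 h exposure, 8-pt half-log series, top 100 uM, 0.5% DMSO vehicle, duplicates. Readout: BID mRNA by TaqMan qRT-PCR; housekeeping-normalized; bidirectional curve fit vs DMSO baseline.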

Read-out in another assay: Caspase-3 (Homo sapiens) (UniProt P42574)
The assay is described as follows: LTEA_HepaRG_CASP3: Life Technologies and Expression Analysis (LTEA) Assay for cysteine-aspartic acid protease (CASP3) using HepaRG (AID 2283477). Summed up:
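Transcript-level assay: CASP3 mRNA in human HepaRG after 48 h treatment, eight half-log concentrations from 100 uM in 0.5% DMSO, quantified by qRT-PCR.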

Read-out in assay [12]: Cytochrome P450 (CYP1A2), CYP1A2 (gene 1544)
Briefly: LTEA_HepaRG_CYP1A2: Life Technologies and Expression Analysis (LTEA) Assay for Cytochrome P450 (CYP1A2) using HepaRG (AID 2283479). Summed up:
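In duplicate wells, HepaRG cultures maintained in 0.5% DMSO were treated 48 h across an 8-point, half-log series topping at 100 uM; phenobarbital (1 mM) served as induction control. Expression was read by qRT-PCR.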

Read-out in assay [13]: cysteine-aspartic acid protease (CASP8), CASP8 (gene 841)
Briefly: LTEA_HepaRG_CASP8: Life Technologies and Expression Analysis (LTEA) Assay for cysteine-aspartic acid protease (CASP8) using HepaRG (AID 2283480). In a few lines: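 CASP8 transcript measured by TaqMan qRT-PCR with ACTB/GAPDH/POLR2A normalization, after 48 h chemical exposure of HepaRG cells in serum-free induction medium. Eight concentrations, top 100 uM, half-log steps, 0.5% DMSO vehicle; fits in both directions versus DMSO.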

Read-out in assay [14]: Cytochrome P450 2C19 (Homo sapiens) (UniProt P33261)
Briefly: LTEA_HepaRG_CYP2C19: Life Technologies and Expression Analysis (LTEA) Assay for CYP2C19 using HepaRG (AID 2283482). Summed up:
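Endpoint: CYP2C19 mRNA change, bidirectional fit vs 0.5% DMSO. Cells: HepaRG, 48 h exposure, eight-point series topping at 100 uM. Quantitation: qRT-PCR normalized to ACTB, GAPDH, POLR2A.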

Read-out in the next assay: CYP2C8 (gene 1558)
The assay is described as follows: LTEA_HepaRG_CYP2C8: Life Technologies and Expression Analysis (LTEA) Assay for CYP2C8 using HepaRG (AID 2283483). Summed up:
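CYP2C8 expression measured by TaqMan qRT-PCR and normalized to three housekeeping genes. HepaRG cultures were treated for 48 h with an eight-point half-log series topping at 100 uM, vehicle 0.5% DMSO, duplicates; fitted both directions against DMSO.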

Read-out in assay [15]: Cytochrome P450 (CYP24A1), CYP24A1 (gene 1591)
The assay is described as follows: LTEA_HepaRG_CYP24A1: Life Technologies and Expression Analysis (LTEA) Assay for Cytochrome P450 (CYP24A1) using HepaRG (AID 2283478). In a few lines: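 Gene expression of CYP24A1 by TaqMan qRT-PCR in HepaRG after 48 h treatment, highest concentration 100 uM; activity fitted in both directions relative to DMSO vehicle.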

Read-out in assay [16]: Cytochrome P450 (CYP2B6), CYP2B6 (gene 1555)
Briefly: LTEA_HepaRG_CYP2B6: Life Technologies and Expression Analysis (LTEA) Assay for Cytochrome P450 (CYP2B6) using HepaRG (AID 2283481). Summed up:
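Human HepaRG, 48 h dosing, 0.5% DMSO vehicle, top dose 100 uM. CYP2B6 transcript by qRT-PCR, housekeeping-normalized, bidirectional curve fit.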

Caspase-3 (Homo sapiens), sequence (P42574 whole entry, looked up): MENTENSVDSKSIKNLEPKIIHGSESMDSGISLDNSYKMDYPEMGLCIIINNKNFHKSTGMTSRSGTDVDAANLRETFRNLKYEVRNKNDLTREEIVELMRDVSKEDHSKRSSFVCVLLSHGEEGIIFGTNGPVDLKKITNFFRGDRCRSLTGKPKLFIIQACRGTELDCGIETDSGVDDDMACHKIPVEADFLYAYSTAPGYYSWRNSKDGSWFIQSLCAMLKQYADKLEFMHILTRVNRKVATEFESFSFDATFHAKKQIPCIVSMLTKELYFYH
Broad substrate specificity ATP-binding cassette transporter ABCG2 (Homo sapiens), sequence (Q9UNQ0 whole entry, looked up): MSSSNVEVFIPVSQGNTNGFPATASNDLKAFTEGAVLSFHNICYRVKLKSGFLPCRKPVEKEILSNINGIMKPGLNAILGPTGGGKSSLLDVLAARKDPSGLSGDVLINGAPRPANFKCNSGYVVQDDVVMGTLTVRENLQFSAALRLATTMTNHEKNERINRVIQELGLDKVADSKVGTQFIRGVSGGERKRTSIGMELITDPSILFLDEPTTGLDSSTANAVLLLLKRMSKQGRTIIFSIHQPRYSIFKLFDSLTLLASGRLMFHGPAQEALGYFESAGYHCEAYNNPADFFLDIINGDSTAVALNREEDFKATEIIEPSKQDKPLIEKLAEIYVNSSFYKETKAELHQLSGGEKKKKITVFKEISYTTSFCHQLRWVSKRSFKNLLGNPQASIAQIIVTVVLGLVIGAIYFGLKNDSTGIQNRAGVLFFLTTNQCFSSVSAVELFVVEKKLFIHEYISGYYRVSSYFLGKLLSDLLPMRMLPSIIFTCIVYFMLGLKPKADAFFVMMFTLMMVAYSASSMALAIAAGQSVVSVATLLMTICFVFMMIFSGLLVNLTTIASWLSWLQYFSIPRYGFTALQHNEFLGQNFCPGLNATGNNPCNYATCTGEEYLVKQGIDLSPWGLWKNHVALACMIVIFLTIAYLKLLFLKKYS
Cytochrome P450 2C19 (Homo sapiens), sequence (P33261 whole entry, looked up): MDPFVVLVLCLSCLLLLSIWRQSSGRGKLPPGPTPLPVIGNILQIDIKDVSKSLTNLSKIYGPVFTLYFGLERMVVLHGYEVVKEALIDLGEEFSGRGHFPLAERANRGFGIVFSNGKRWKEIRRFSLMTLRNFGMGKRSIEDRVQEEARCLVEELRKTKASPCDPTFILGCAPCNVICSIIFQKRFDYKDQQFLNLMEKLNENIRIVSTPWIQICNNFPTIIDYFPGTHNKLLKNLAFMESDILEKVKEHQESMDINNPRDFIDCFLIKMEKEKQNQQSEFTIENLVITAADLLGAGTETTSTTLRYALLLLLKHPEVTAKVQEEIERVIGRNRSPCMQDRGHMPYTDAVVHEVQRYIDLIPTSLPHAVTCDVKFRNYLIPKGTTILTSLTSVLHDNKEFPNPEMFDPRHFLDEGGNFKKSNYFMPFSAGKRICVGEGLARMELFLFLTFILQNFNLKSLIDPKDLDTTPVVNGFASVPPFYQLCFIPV
Apoptosis regulator Bcl-2 (Homo sapiens), sequence (P10415 whole entry, looked up): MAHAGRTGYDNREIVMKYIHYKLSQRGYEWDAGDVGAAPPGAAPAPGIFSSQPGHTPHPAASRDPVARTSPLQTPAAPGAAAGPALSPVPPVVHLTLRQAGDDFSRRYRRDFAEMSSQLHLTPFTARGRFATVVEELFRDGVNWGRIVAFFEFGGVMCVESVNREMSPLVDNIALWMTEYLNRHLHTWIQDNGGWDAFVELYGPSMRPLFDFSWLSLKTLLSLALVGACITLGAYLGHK

As to `COC(=O)c1ccccc1N`, the result in assay [1], in assay [2], in [3], in assay [4], in assay [5] and in [6] was inactive. Besides, the compound was classed as inactive (in assay [7]; in [8]; with BCL2L11 (gene 10018); in assay [9]; in assay [10]; in assay [11]). In addition, the compound was classed as inactive (with Caspase-3 (Homo sapiens); in assay [12]; in assay [13]; in assay [14]; with CYP2C8 (gene 1558)).
Consider `COc1cc(C=O)cc2c1[C@H](COC(N)=O)[C@]1(OC(C)=O)ON2C[C@H]2[C@@H]1N2C(C)=O`, for which the call in assay [1], in assay [2], in assay [3], in assay [5], in assay [6] and in assay [11] was inactive. Besides, the compound was called inactive (with Caspase-3 (Homo sapiens); in assay [15]; in assay [12]). In addition, the AC50 is 94.2 µM (active) in assay [4]; 24.6 µM (active) in [7]; 950 nM (active) in assay [8]; 1.29 µM (active) with BCL2L11 (gene 10018); 316 nM (active) in assay [9]; 3.89 µM (active) in [13]. The values for the AC50 (in assay [16]; in assay [14]; in the assay with CYP2C8 (gene 1558)) were 73.4 µM (active), 804 nM (active) and 500 nM (active), respectively.
Consider `CCC12COCN1COC2`, for which the outcome in assay [1], in [2], in [3], in assay [4], in assay [5] and in assay [6] was inactive. The compound was classed as inactive (in assay [7]; in [8]; with BCL2L11 (gene 10018); in [9]; in assay [11]; with Caspase-3 (Homo sapiens)). Moreover, the compound was called inactive (in assay [12]; in assay [13]; in assay [16]; in [14]; in the assay with CYP2C8 (gene 1558)).
As for `[Cl-].[Cl-].[Hg+2]`, the result in assay [1], in [2], in assay [3], in assay [4], in assay [5] and in assay [6] was inactive. Also, the result (in assay [7]; in assay [8]; with BCL2L11 (gene 10018); in assay [9]; in assay [11]; with Caspase-3 (Homo sapiens)) was inactive. Further, the compound was called inactive (in assay [13]; in assay [14]; with CYP2C8 (gene 1558)). Further, in [12], the AC50 is 50 µM (active).
As for `Oc1ccc2ccc3cccc4ccc1c2c34`, the result in assay [1], in assay [3], in assay [4], in assay [5], in [6] and in assay [7] was inactive. The compound was classed as inactive (in [8]; with BCL2L11 (gene 10018); in assay [9]; in [11]; with Caspase-3 (Homo sapiens); in assay [15]). For the same compound, the outcome (in assay [13]; in [14]; with CYP2C8 (gene 1558)) was inactive. In addition, the AC50 in assay [2] was 11.9 µM (active); in assay [12], 11.5 µM (active).
For the compound `O=Cc1ccco1`, the compound was called inactive in assay [1], in assay [2], in assay [3], in [4], in [5] and in [6]. Besides, the call (in assay [7]; in assay [8]; with BCL2L11 (gene 10018); in [9]; in assay [11]; with Caspase-3 (Homo sapiens)) was inactive. In addition, the compound was classed as inactive (in [15]; in [12]; in assay [13]; in [14]; with CYP2C8 (gene 1558)).

In general, AC50 refers to the midpoint of the concentration-response curve, whichever way the signal moves.

The values above are taken from PubChem BioAssay (EPA / NIEHS).
